The source of these data is PubChem BioAssay (NCATS).

The structures appear in SMILES notation. Inconclusive results are not listed. A number with no mark means an inactive call. Calls follow the shape of the dose curve; as a rule, active = well fitted curve in the direction sought with a large enough effect; inconclusive = small, poorly fitted or top-dose-only effect, or another doubt; inactive = no such curve, though single readings can be large or run the other way.

The assay can be described thus: Cytometric Cell-Based qHTS for Inhibitors of the mTORC1 Signaling Pathway in MEF (Tsc2-/-, p53-/-) Cells (AID 2660).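 Also: percent of cells above a phospho-rpS6 to PI ratio cutoff in each well; plate controls were DMSO for no effect and rapamycin for full effect.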 The note with it: mTORC1 pathway cytometry; series mostly up to 38.3 µM; activity change, negative = inhibition: at the top concentration. Put shortly:
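Tsc2-/-, p53-/- MEFs (empty vector) exposed to compound 24 h at 37 C, fixed, stained with Alexa-488 anti-phospho-rpS6 Ser235/236 and propidium iodide. Acumen laser scanning; phospho-S6/PI ratio thresholded against 7.5 nM rapamycin, reported as % positive cells.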
In general terms: qHTS replaces the single test concentration by a dilution series.
With `N=C(N)c1ccc(OCCCCCOc2ccc(C(=N)N)cc2)cc1` (tested in a mixture with another compound), the “activity change, negative = inhibition” value is 5.66%.

For the compound `CC(O)C(O)[C@H]1CNc2nc(N)[nH]c(=O)c2N1` (some centres not stated), the “activity change, negative = inhibition” value was 1.81%. As for `N#C/C(=C\c1ccc(O)c(O)c1)C(=O)NCCCNC(=O)/C(C#N)=C/c1ccc(O)c(O)c1`, the figure is 0.0294%. Next, `Cc1nc2c(OCc3ccccc3)cccn2c1CC#N`: -4.48%.

For the compound `O=C(O)C1=CCCN(CCON=C(c2ccccc2)c2ccccc2)C1`, the “activity change, negative = inhibition” value was -4.94%.

Regarding `CC(=O)SC1CC2=CC(=O)CC[C@]2(C)C2CC[C@@]3(C)C(CC[C@@]34CCC(=O)O4)C12` (some centres not stated), the “activity change, negative = inhibition” value was -3.28%. As for `COc1ccc(CCn2nnnc2C2(c3ccc(C)cc3)CC2)cc1`, the figure is 8.37%; as for `CC(C)[C@@H]1CC[C@@H](C)C[C@@H]1P(=O)(c1ccccc1)c1ccccc1`, 0.147%; as for `CCCCOc1cc(CC2CNC(=O)N2)ccc1OC` (configuration not stated), 6.58%.

Regarding `O=c1cc(O)cc(/C=C/c2ccc(O)c(O)c2)o1`, the “activity change, negative = inhibition” value is -3.41%.

With `Nc1ncnc2c1ncn2C1CCCO1` (configuration not stated), the “activity change, negative = inhibition” value was 9.49%. With `O=C(O)C1=CC(=C(c2ccc(O)c(C(=O)O)c2)c2ccc(O)c(C(=O)O)c2)C=CC1=O`, the “activity change, negative = inhibition” value is 1.4%. As for `CCCn1c(=O)c(C)cn2nc(N)nc12`, the figure is -3.15%; as for `C=CC1(C)CC(=O)C2(O)C(C)(O1)C(OC(C)=O)C(O)C1C(C)(C)CCC(O)C12C` (configuration not stated), 2.34%; as for `O=c1[nH]c(=O)c2nc3ccccc3nc2[nH]1`, -13.1%. Turning to `CC(C)C[C@H](NC(=O)C1OC1C(=O)O)C(=O)NCCCCN=C(N)N` (some centres not stated), the “activity change, negative = inhibition” value was -14.7%.

With `O=C(O)CCC/C=C\C[C@@H]1[C@@H](/C=C/[C@H](O)C2Cc3ccccc3C2)[C@@H](F)C[C@@H]1O`, the “activity change, negative = inhibition” value was -17.6%.
